Laboratory results reported in PubChem BioAssay (NCATS).
Records with an inconclusive call do not appear. The source made the active and inactive calls. Calls follow the shape of the dose curve; as a rule, active = well fitted curve in the direction sought with a large enough effect; inconclusive = small, poorly fitted or top-dose-only effect, or another doubt; inactive = no such curve, though single readings can be large; an effect the other way counts as inactive or inconclusive.

Legend:
[1] = MultiTox-Fluor Cytotoxicity Assay - LYMP1-002 - Live Cells (AID 955); details: LYMP1-002 lymphoblastoid live-cell protease fluorescence viability; series mostly up to 46.1 µM;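 also: cells exposed to compound for 16 hours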
How it was run: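 After 16 h compound exposure at 37 C, live LYMP1-002 lymphoblastoid cells (2500/well) were quantified by cleavage of cell-permeant GF-AFC substrate, read at 405/510 nm after 60 min. Concentration-response fitted with Hill equation for AC50.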

[2] = MultiTox-Fluor Cytotoxicity Assay - LYMP1-003 - Dead Cells (AID 961); details: LYMP1-003 lymphoblastoid cells, dead-cell protease fluorescence; series mostly up to 92.2 µM; also: nearly all actives have a fitted effect of over 70% in size
How it was run: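 Dead-cell protease release, detected as bis-AAF-R110 fluorescence at 485/520 nm, was measured in LYMP1-003 cells after 16 h compound treatment at 37 C. AC50 values came from Hill-modeled qHTS curves normalized to DMSO (0%) and 15 uM tetraoctylammonium bromide (100%).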

[3] = MultiTox-Fluor Cytotoxicity Assay - LYMP1-003 - Live Cells (AID 962); details: LYMP1-003 lymphoblastoid cells, MultiTox-Fluor live-cell protease fluorescence; series mostly up to 92.2 µM;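 also: cells exposed to compound for 16 hours at 37 °C; cytotoxic hits lower the live-cell protease signal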
How it was run: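 Live-cell protease activity (GF-AFC substrate, 405/510 nm, 60 min at room temperature) after 16 h, 37 C compound exposure of human lymphoblastoid LYMP1-003 cells; concentration-response fitted to the Hill equation for AC50.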

[4] = Cell Viability - LYMP1-003 - Assay at 24 hr (AID 963); details: LYMP1-003 lymphoblastoid cell viability; series mostly up to 92.2 µM
How it was run: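 Concentration-response qHTS: ATP loss measured by CellTiter-Glo luminescence after 24 h compound exposure at 37 C. Cells were LYMP1-003 human lymphoblastoid, 2500 per well. AC50 derived via standard Hill equation modeling.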

[5] = Cell Viability - LYMP2-003 (AID 965); details: LYMP2-003 lymphoblastoid cell viability; series mostly up to 92.2 µM;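 also: cells exposed to compounds for 24 h before reading; nearly all actives have a fitted effect of over 50% in size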
How it was run: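 Seed 2500 lymphoblastoid cells/well; incubate 5 hr, 37 C; add compounds; incubate 24 hr, 37 C; add CellTiter-Glo, 30 min RT; read luminescence. AC50 from Hill fit.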

[6] = Cell Viability - LYMP2-004 (AID 966); details: LYMP2-004 lymphoblastoid cell viability, qHTS; series mostly up to 92.2 µM; also: nearly all actives have a fitted effect of over 65% in size
How it was run: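 AC50 values come from Hill modelling of concentration-dependent loss of intracellular ATP, measured by CellTiter-Glo luminescence. Human LYMP2-004 lymphoblastoid cells (2500/well) were exposed to compound for 24 h at 37 C.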

[7] = Cell Viability - LYMP2-009 (AID 968); details: LYMP2-009 lymphoblastoid cell viability; series mostly up to 92.2 µM; also: nearly all actives have a fitted effect of over 55% in size
[8] = biological target: Alpha-galactosidase (Coffea arabica) (UniProt Q42656); test: Counterscreen for Glucocerebrosidase Inhibitors: qHTS Assay for Coffee Bean alpha-Galactosidase at pH 4.5 (AID 957); details: purified coffee bean alpha-galactosidase, fluorogenic substrate; series mostly up to 76.9 µM
How it was run: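 Fluorogenic qHTS at pH 4.5 (citrate buffer with Tween-20): 2 nM enzyme, 80 uM 4-MU-alpha-galactoside substrate, compound titrated 0.7 nM to 77 uM, 20 min room temperature. Glycine/NaOH stop; 4-MU read Ex 365/Em 440; Hill-equation AC50 against no-enzyme and enzyme controls.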

[9] = MultiTox-Fluor Cytotoxicity Assay - LYMP1-002 - Dead Cells (AID 960); details: LYMP1-002 lymphoblastoid cells, dead-cell protease fluorescence; series mostly up to 46.1 µM; also: nearly all actives have a fitted effect of over 60% in size
How it was run: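 Dead-cell fluorescence (Ex/Em 485/520) after 16 h compound exposure at 37 C of LYMP1-002 lymphoblastoid cells in complete medium; AC50 by Hill equation, with data scaled between DMSO and 15 uM tetraoctylammonium bromide.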

[10] = Cell Viability - LYMP2-005 (AID 967); details: LYMP2-005 lymphoblastoid cell viability; series mostly up to 92.2 µM
How it was run: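 Acute cytotoxicity is scored as a concentration-dependent drop in intracellular ATP in human lymphoblastoid LYMP2-005 cells after 24 h compound treatment. ATP is quantified by luciferase luminescence, and AC50 is derived by Hill-equation modelling.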

Measured: Potency

Chain of Alpha-galactosidase (Coffea arabica) (Q42656 whole entry, looked up): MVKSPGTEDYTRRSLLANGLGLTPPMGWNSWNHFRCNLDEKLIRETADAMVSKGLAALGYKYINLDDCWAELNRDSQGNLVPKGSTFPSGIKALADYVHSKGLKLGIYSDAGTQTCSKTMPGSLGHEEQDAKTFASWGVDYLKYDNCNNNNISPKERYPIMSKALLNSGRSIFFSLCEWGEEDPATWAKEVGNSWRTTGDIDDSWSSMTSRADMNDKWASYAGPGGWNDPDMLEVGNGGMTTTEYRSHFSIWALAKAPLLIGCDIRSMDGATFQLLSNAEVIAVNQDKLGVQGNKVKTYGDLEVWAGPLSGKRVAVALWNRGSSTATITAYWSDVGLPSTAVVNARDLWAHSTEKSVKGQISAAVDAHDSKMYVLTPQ

CCOC(=O)CC(SP(=S)(OC)OC)C(=O)OCC (stereo unspecified)
inactive: [1] | [2] | [3] | [4] | [5] | [6] | [7]

O=C(CCCN1CCC2(CC1)C(=O)NCN2c1ccccc1)c1ccc(F)cc1
inactive: [8]

O=C(O)CCCc1ccc(N(CCCl)CCCl)cc1
inactive: [1] | [8] | [9] | [2] | [3] | [4]

C[N+](C)(C)CCCCCC[N+](C)(C)C
inactive: [8]

CN1C[C@H](C(=O)N[C@]2(C)O[C@@]3(O)[C@@H]4CCCN4C(=O)[C@H](Cc4ccccc4)N3C2=O)C=C2c3cccc4[nH]cc(c34)C[C@H]21
inactive: [1] | [2] | [3] | [4] | [5] | [6] | [7]

C[C@]1(O)CC[C@H]2[C@@H]3CCC4=CC(=O)CC[C@]4(C)[C@@]3(F)[C@@H](O)C[C@@]21C
inactive: [1] | [9] | [2] | [3] | [4] | [5] | [6] | [10] | [7]

O=P1(N(CCCl)CCCl)NCCCO1 (stereo unspecified)
inactive: [1] | [8] | [9] | [2] | [3] | [4] | [5] | [6] | [10] | [7]

CC(C)NC(C)C
inactive: [1] | [9] | [2] | [3] | [4] | [5] | [6] | [10] | [7]

COC(=O)C(c1ccccc1)C1CCCCN1 (stereo unspecified)
inactive: [1] | [9] | [2] | [3] | [4] | [5] | [6] | [10] | [7]

CCN(CC)CCOC(=O)c1ccc(N)cc1
inactive: [8]

NC(N)=NC(=O)Cc1c(Cl)cccc1Cl
inactive: [8]
